Laboratory results reported in PubChem BioAssay AID449762 (Southern Research Specialized Biocontainment Screening …, 2010).
In all, about 330,000 compounds went through this assay and about 1,900 (0.58%) were called active. Roughly 4% stayed inconclusive and do not appear here. The list is a sample of the results. Measured potencies and affinities stand elsewhere. A number with no mark means an inactive call. Cut-off read from the data, not from the text of the source: inconclusive = inhibition above about 70% without an active follow-up result; inactive = below that.

Test: M. tuberculosis growth inhibition, HTS (AID 449762);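 note: bacterial growth assessed after seven days of incubation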
Settings: M. tuberculosis H37Rv growth inhibition, 7H9 media; at 25 µM; hits give high values

Q: For O=C(OCCN1C(=O)c2ccccc2C1=O)c1ccco1, which inhibition is on record?
A: The inhibition was -9.08%.

Q: With O=C(OCCN1CCCCC1)c1cc2ccccc2o1 as the compound, how does the inhibition read?
A: Its inhibition is -14.3%.

Q: Which inhibition does the source give for COc1ccccc1/C=C/C=N/n1c(C2CCCCC2)n[nH]c1=S here?
A: The inhibition was 0.81%.

Q: Which inhibition does the source give for CC(=O)c1ccc(N2CCN(C(=O)c3cc(-c4ccncc4)nc4ccc(Cl)cc34)CC2)cc1 here?
A: Its inhibition is 7.21%.

Q: With CN1CCN(CCCNC(=O)c2ccc(/C=C3\Oc4ccccc4N(Cc4ccccc4F)C3=O)cc2)CC1 as the compound, how does the inhibition read?
A: Its inhibition is 57.7%.

Q: Which inhibition does the source give for Cc1cccc(CN2C(=O)/C(=C\c3ccc(C(=O)NCCN4CCOCC4)cc3)Sc3ccccc32)c1 here?
A: The inhibition was 49.5%.

Q: Which inhibition does the source give for Cc1ccc(Cn2nc(C)c(NC(=O)CSc3n[nH]c(C)c3[N+](=O)[O-])c2C)cc1 here?
A: The inhibition was -3.06%.

Q: For O=C(NC1CCN(C(=O)N2c3ccccc3Sc3ccccc32)CC1)c1ccccc1Cl, which inhibition is on record?
A: Its inhibition is 62.3%.

Q: Which inhibition does the source give for O=C(NC1CCN(C(=O)N2c3ccccc3Sc3ccccc32)CC1)c1ccco1 here?
A: The inhibition was -19.1%.

Q: For Cc1sc2ncnc(SCC(=O)c3cccs3)c2c1C, which inhibition is on record?
A: The inhibition was -19.7%.

Q: With COC(=O)c1ccccc1NC(=O)c1cc2n(n1)C(C(F)F)CC(C(F)F)N2 (stereo unspecified) as the compound, how does the inhibition read?
A: The inhibition was -2.91%.

Q: With O=c1[nH]c(SCc2ccc(Cl)cc2)nc2ccccc12 as the compound, how does the inhibition read?
A: The inhibition was 4.03%.

Q: For O=C(CSc1nc2[nH]ncc2c(=O)[nH]1)NCc1ccccc1, which inhibition is on record?
A: The inhibition was -0.89%.

Q: Which inhibition does the source give for CC1CC(C)CN(CCOc2ccccc2-c2ccccc2)C1 (stereo unspecified) here?
A: The inhibition was 3.01%.

Q: For O=C(COC(=O)c1ccc2c(c1)S(=O)(=O)N=C1CCCCCN12)NCCc1ccc(F)cc1, which inhibition is on record?
A: Its inhibition is -6.19%.

Q: With COCC(=O)N(Cc1cc2ccc(C)cc2[nH]c1=O)c1ccc(C)cc1C as the compound, how does the inhibition read?
A: Its inhibition is -1.78%.

Q: Which inhibition does the source give for Cc1ccc(-c2c(C#N)c(N)nc3c2CCCCCC3)o1 here?
A: The inhibition was 21.5%.

Q: For CSc1ccccc1NC(=O)CN(C)CC(=O)c1[nH]c(C)c(C(C)=O)c1C, which inhibition is on record?
A: The inhibition was -0.15%.

Q: Which inhibition does the source give for Cc1ccc(S(=O)(=O)N2CCN(C(=O)Cn3c(=O)oc4ccccc43)CC2)cc1 here?
A: Its inhibition is 8.54%.

Q: For Cc1nc(-c2nc(-c3c(C(=O)NNC(=O)Nc4ccccc4)noc3C)cs2)cs1, which inhibition is on record?
A: The inhibition was -4.32%.

Q: With Cc1nc(-c2nc(-c3c(C(=O)NNC(=O)Nc4cccc(Cl)c4)noc3C)cs2)cs1 as the compound, how does the inhibition read?
A: Its inhibition is 11.3%.

Q: Which inhibition does the source give for CC(=O)Nc1c(C(=O)NCc2ccccc2)nnn1Cc1ccccc1 here?
A: The inhibition was -10.2%.

Q: With COc1ccc(N(CC(=O)Nc2ccccc2F)S(=O)(=O)c2ccc(C)c([N+](=O)[O-])c2)cc1 as the compound, how does the inhibition read?
A: Its inhibition is 0.33%.

Q: For COc1ccc(N(CC(=O)Nc2ccccc2C(=O)O)S(=O)(=O)c2ccc(C)c([N+](=O)[O-])c2)cc1, which inhibition is on record?
A: The inhibition was -2.79%.

Q: Which inhibition does the source give for COc1ccc(N(CC(=O)Nc2ccc(C)cc2C)S(=O)(=O)c2c(C)n[nH]c2C)cc1 here?
A: Its inhibition is 6.74%.

Q: Which inhibition does the source give for COc1ccc(N(CC(=O)Nc2ccc(Cl)cc2)S(=O)(=O)c2c(C)n[nH]c2C)cc1 here?
A: Its inhibition is 2.17%.

Q: Which inhibition does the source give for O=C(CCSc1nnc2ccccn12)Nc1ccc2c(c1)OCO2 here?
A: Its inhibition is -0.07%.

Q: For COc1ccc(OC)c(S(=O)(=O)Nc2cc(Cl)cc(Cl)c2)c1, which inhibition is on record?
A: Its inhibition is -2.29%.

Q: With CN1/C(=C\C(=S)NC(=O)c2ccccc2Cl)C(C)(C)c2ccccc21 as the compound, how does the inhibition read?
A: The inhibition was -5.96%.

Q: With CC(C)C(=O)NC(=S)/C=C1/N(C)c2ccccc2C1(C)C as the compound, how does the inhibition read?
A: Its inhibition is 2.15%.

Q: Which inhibition does the source give for Cc1cccc(NS(=O)(=O)c2csc(C(N)=O)c2)c1C here?
A: Its inhibition is -0.04%.

Q: Which inhibition does the source give for Cc1ccc(CC(=O)Nc2cc(C)ccn2)cc1 here?
A: The inhibition was 3.78%.

Q: With CC1Sc2ccc(S(=O)(=O)CCC(=O)Nc3ccccc3Cl)cc2NC1=O (stereo unspecified) as the compound, how does the inhibition read?
A: Its inhibition is 0.85%.

Q: Which inhibition does the source give for CCOC(=O)C1CCN(CC(O)COc2ccc(C(=O)CC)cc2)CC1 (stereo unspecified) here?
A: The inhibition was -15.2%.

Q: Which inhibition does the source give for CCOC(=O)C1CCN(CC(O)COc2ccc(C(C)=O)cc2)CC1 (stereo unspecified) here?
A: Its inhibition is -0.99%.

Q: With COC(=O)c1ccc(CNC(=O)COC(=O)c2cccs2)cc1 as the compound, how does the inhibition read?
A: Its inhibition is 12.5%.

Q: With COc1ccc(/C=C2\N=C(C)N(c3ccc4ccccc4c3)C2=O)cc1OC as the compound, how does the inhibition read?
A: The inhibition was 4.18%.

Q: Which inhibition does the source give for COc1ccccc1-c1nnc(NC(=O)c2ccc(S(=O)(=O)N3CCOCC3)cc2)o1 here?
A: Its inhibition is 43.3%.

Q: For COc1cc(-c2nnc(NC(=O)c3ccc(S(=O)(=O)N4CCOCC4)cc3)o2)cc(OC)c1OC, which inhibition is on record?
A: The inhibition was 5.07%.

Q: For CCCN(CC(=O)Nc1ccccc1OC)C(=O)c1ccccn1, which inhibition is on record?
A: Its inhibition is 0.49%.

Q: For C=CCN1C(=O)c2ccc(C(=O)N(C)CC(=O)Nc3cccc(F)c3)cc2C1=O, which inhibition is on record?
A: Its inhibition is 0%.

Q: Which inhibition does the source give for CCOC(=O)c1c(C)[nH]c(C(=O)OCC(=O)NCc2ccc(OC)c(OC)c2)c1C here?
A: The inhibition was 3.95%.

Q: With COc1ccc(C)cc1Nc1n[n+](-c2ccccc2)c(-c2cc(OC)c(OC)cc2Br)s1 as the compound, how does the inhibition read?
A: The inhibition was 62.1%.

Q: For COc1ccc(C)cc1Nc1n[n+](-c2ccccc2)c(-c2cccc(Cl)c2Cl)s1, which inhibition is on record?
A: The inhibition was 60%.

Q: For COC(=O)C1=C(C(=O)OC)[C@@H]2N(C)c3ccc(OC)cc3[C@@]23C[C@@H](C(=O)OC)N(C(=O)CC(C)C)C3=N1, which inhibition is on record?
A: Its inhibition is -3.14%.

Q: For O=C(C1=C(O)C(=O)N(Cc2ccco2)C1c1ccccc1F)c1cccs1 (stereo unspecified), which inhibition is on record?
A: The inhibition was 12.7%.

Q: For Cc1cc(C)n(-c2ccc(F)cc2CN2CCN(C3CCCC3)C(CCO)C2)n1 (stereo unspecified), which inhibition is on record?
A: Its inhibition is 8.29%.

Q: For C=C(C)C1CC=C(CN2CCC(O)CC2)CC1 (stereo unspecified), which inhibition is on record?
A: The inhibition was -0.8%.

Q: For C=C(C)C1CC=C(CN2CC(C)OC(C)C2)CC1 (stereo unspecified), which inhibition is on record?
A: The inhibition was -4.9%.

Q: For CCOC(=O)c1c(/N=C/N(C)C)sc(/C=N/Nc2ccccc2)c1-c1ccc(Cl)cc1, which inhibition is on record?
A: Its inhibition is 69%.

Q: With CCOC(=O)c1c(/N=C/N(C)C)sc(/C=N/Nc2ccccc2)c1-c1ccccc1 as the compound, how does the inhibition read?
A: The inhibition was 4.1%.

Q: Which inhibition does the source give for CN(CC(=O)NCc1ccccc1)S(=O)(=O)c1cnc[nH]1 here?
A: Its inhibition is 2.4%.

Q: For Cc1cc(C)cc(OCC(=O)OCC(=O)NC2CCCCCC2)c1, which inhibition is on record?
A: The inhibition was 2.47%.

Q: With CSc1ncnc2c1cnn2-c1ccc(C)cc1C as the compound, how does the inhibition read?
A: The inhibition was 6.4%.

Q: Which inhibition does the source give for Cc1ccc(-n2ncc3c(SCC(=O)Nc4cc(C)on4)ncnc32)c(C)c1 here?
A: Its inhibition is -4.04%.

Q: Which inhibition does the source give for O=C(NCc1cccnc1)C1CCCN(S(=O)(=O)c2ccc(Cl)cc2)C1 (stereo unspecified) here?
A: The inhibition was -6.29%.
